Source: PubChem (National Center for Advancing Translational Sciences (NCATS))
Nrf2 ARE act = Nrf2 pathway activation | AREc32 ARE-luciferase reporter (MCF7-derived line), luminescence, 24 h | Potency, µM (titrated, usually from 46.1 µM), inactives show at the highest dose activation, most hits filed as activators | 410,000 compounds, 0.31% hits | AID 624171; note: potency is the fitted concentration of half-maximal effect; % of control where 0% means no effect; nearly all actives have a fitted effect of over 65% in size
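Reporter line AREc32 (ARE-Fluc), seeded overnight in OPTI-MEM with 5% FBS; compound pin-transferred, 24 hr at 37 deg C, 5% CO2; luminescent read-out.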
A549 tox = counter-screen for Nrf2 inhibitors: cytotoxicity in A549 cells. Potency, µM (titrated, usually from 46 µM), without a hit: at the top dose activity change, negative = cytotoxicity, usual class: inhibitors. AID 504648. 390,000 compounds, 0.16% hits. A549 ARE-Fluc cells, CellTiter-Fluor viability, 18-24 h; note: potency is the fitted concentration of half-maximal effect; % is set by controls: 0 for no effect and ±100 for the full control effect
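A549 ARE-Fluc cells in 5% FBS OPTI-MEM, 5000 cells/well, rested 2 h then exposed to compounds in concentration-response for 18-24 h at 37 °C. Viability by CellTiter-Fluor fluorescence (Ex 405/Em 525) after 30 min; luciferase luminescence (BugLite, 15 min, RT) read afterwards.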
12-LOX inh = ALOX12 (human) lipoxygenase inhibition; purified 12hLO, xylenol orange hydroperoxide absorbance; P18054; Potency, µM (top dose mostly 108 µM), without a hit: top-dose activity change, negative = inhibition, hits mostly inhibitors; 580,000 compounds, 1.1% hits; note: potency is the fitted concentration of half-maximal effect; % is set by controls: 0 for no effect and ±100 for the full control effect
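Purified human 12hLO (150 nM final) in 25 mM Hepes, 0.01% Triton X-100, pH 7.0 was preincubated 15 min at room temperature with compound. Then 40 uM arachidonic acid was added, 30 min. Hydroperoxide was read by Fe-XO absorbance ratio 573/405 nm.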
IDH1 R132H inh = blocks human mutant IDH1 R132H enzyme. O75874. IDH1-R132H enzyme, NADPH consumption, diaphorase/resazurin fluorescence. Potency, µM (highest dose often 76.6 µM), for the others: at the highest dose activity change, negative = inhibition, actives largely listed as inhibitors. 390,000 compounds, 0.093% hits. AID 602179; note: potency is the fitted concentration of half-maximal effect; % is set by controls: 0 for no effect and ±100 for the full control effect; nearly all actives have a fitted effect of over 65% in size
Target sequence (O75874 whole entry R132H, stated change not applied): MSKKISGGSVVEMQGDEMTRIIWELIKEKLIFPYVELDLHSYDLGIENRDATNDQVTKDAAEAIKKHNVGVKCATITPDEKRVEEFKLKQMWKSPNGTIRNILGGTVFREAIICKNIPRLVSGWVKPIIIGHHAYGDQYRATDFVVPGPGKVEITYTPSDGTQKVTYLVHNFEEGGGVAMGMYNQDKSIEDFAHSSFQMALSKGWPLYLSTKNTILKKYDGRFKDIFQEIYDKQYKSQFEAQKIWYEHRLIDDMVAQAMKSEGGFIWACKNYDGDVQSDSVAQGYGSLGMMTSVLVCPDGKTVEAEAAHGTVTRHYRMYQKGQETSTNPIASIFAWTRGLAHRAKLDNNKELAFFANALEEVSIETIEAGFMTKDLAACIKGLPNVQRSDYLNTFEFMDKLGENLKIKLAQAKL
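IDH1-R132H (0.5 ug/mL dispensed) in pH 7.5 Tris buffer was preincubated 30 min with compound, then given a substrate mix of 0.016 mM NADPH and 2 mM alpha-KG for 80 min at room temperature; remaining NADPH was read by diaphorase/resazurin fluorescence.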
LDHA block = inhibitors of human lactate dehydrogenase A. P00338. purified LDHA, NADH/diaphorase-resazurin fluorescence; active compounds read low. activity change, % (values are at about 110 or 230 µM). 480,000 compounds, 0.15% hits. AID 1347041; in the data active = activity change below about -30%; inconclusive = mostly about -25% to -30%;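 note: plate controls were DMSO wells for no effect and wells without enzyme for full effect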
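LDH5 2 nM; NADH 0.06 mM, pyruvate 0.2 mM; 200 mM Tris pH 7.4, EDTA, Tween-20; 5 min RT. Detection: diaphorase 0.133 mg/mL + resazurin 37 µM, fluorescence ex540/em590 at 0 and 20 min; normalized to enzyme-free and DMSO wells.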
Nrf2 inh = inhibitors of Nrf2 signaling | A549 ARE-Fluc reporter, luciferase luminescence, 18-24 h | Potency, µM (doses to about 46 µM), inactives show at the top dose activity change, negative = inhibition, most hits filed as inhibitors | 360,000 compounds, 2.1% hits | AID 504444; note: potency is the fitted concentration of half-maximal effect; % is set by controls: 0 for no effect and ±100 for the full control effect; nearly all actives have a fitted effect of over 60% in size
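Nrf2 function is reported as luminescence of an ARE-controlled luciferase in A549 cells. Compounds were tested at several concentrations, and a CellTiter-Fluor read on the same wells flagged cytotoxicity.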
Resorufin autofl = counter-screen for mutant IDH1 inhibitors: fluorescence interference; shares compounds with IDH1 R132H inh; Resorufin detection reagent fluorescence interference, cell-free; inhibition of signal, % at 51.2 µM; 750 tested, under 10 active; AID 623980;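 note: 0% = wells with normal resorufin and full inhibition = wells lacking resorufin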
WT IDH1 inh = wild-type IDH1 (human) inhibition counterscreen. 750 compounds, 9% hits. shares compounds with IDH1 R132H inh. Potency, µM (titrated, usually from 115 µM), inactives show top-dose activity change, negative = inhibition, actives largely listed as inhibitors. WT IDH1 enzyme, NADPH diaphorase/resazurin fluorescence. AID 623995;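 note: potency is the fitted concentration of half-maximal effect; 0% = full WT IDH1 enzyme control and full inhibition = no enzyme wells; nearly all actives have a fitted effect of over 55% in size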
Target sequence (O75874 whole entry, looked up): as the sequence (O75874 whole entry R132H, stated change not applied) above, with H132R counted along it
mIDH1 confirm = mutant IDH1 (human) inhibition, confirmed. shares compounds with IDH1 R132H inh. IDH1 R132H enzyme, NADPH diaphorase/resazurin fluorescence. Potency, µM (series often up to 76.6 µM), without a hit: at the highest dose activity change, negative = inhibition, actives largely listed as inhibitors. 750 compounds, 83% hits. AID 624002; note: potency is the fitted concentration of half-maximal effect; nearly all actives have a fitted effect of over 50% in size
* hit, by the source's call; [ ] = remark or other dose. Hits are enriched below; roughly 2.7% of the tested compounds scored in any of these assays. Unless noted, calls come from the whole dose curve; as a rule, active = well fitted curve in the direction sought with a large enough effect; inconclusive = small, poorly fitted or top-dose-only effect, or another doubt; inactive = no such curve, though single readings can be large; an effect the other way counts as inactive or inconclusive.

How did O=C(Nc1ccc(S(=O)(=O)Nc2cnc3ccccc3n2)cc1)c1ccc(Cl)cc1Cl do in these assays?
Nrf2 ARE act: 2%; A549 tox: -1%; 12-LOX inh: inconclusive; IDH1 R132H inh: -15%; LDHA block: -7; Nrf2 inh: inconclusive

Results for C[C@H](CO)N1C[C@H](C)[C@@H](CN(C)Cc2ccc(Cl)c(Cl)c2)Oc2c(NC(=O)C3CC3)cccc2C1=O ?
Nrf2 ARE act: -1%; A549 tox: inconclusive; 12-LOX inh: -15%; IDH1 R132H inh: inconclusive; LDHA block: 1; Nrf2 inh: inconclusive; Resorufin autofl: -4; WT IDH1 inh: -9%; mIDH1 confirm: 25µM*

Results for CCCn1c(C2CCCN2c2nc(-c3cccc(Br)c3)cs2)nc2ccccc21 (centres undefined) ?
Nrf2 ARE act: 2%; A549 tox: -7%; 12-LOX inh: 1%; IDH1 R132H inh: inconclusive; LDHA block: 1; Nrf2 inh: 1%; Resorufin autofl: 5; WT IDH1 inh: -3%; mIDH1 confirm: 25µM*

How did O=C(O)c1ccc(Cl)c(S(=O)(=O)N(Cc2ccccc2)c2ccccc2Cl)c1 do in these assays?
Nrf2 ARE act: 0%; A549 tox: -4%; 12-LOX inh: 10%; IDH1 R132H inh: 29µM*; LDHA block: -3; Nrf2 inh: 6%; Resorufin autofl: 8; WT IDH1 inh: -4%; mIDH1 confirm: 32µM*

How did NC(=O)COc1c(Cl)cc(Cl)cc1Cl do in these assays?
12-LOX inh: -14%; LDHA block: 12

Results for Cc1ccc(O)c(-c2n[nH]c3c2C(c2ccc(F)cc2)N(Cc2ccco2)C3=O)c1 (centres undefined) ?
Nrf2 ARE act: -1%; A549 tox: -10%; 12-LOX inh: inconclusive; IDH1 R132H inh: 40µM*; LDHA block: -4; Nrf2 inh: -1%; Resorufin autofl: -6; WT IDH1 inh: -14%; mIDH1 confirm: 28µM*

Results for O=C(Nc1ccc([N+](=O)[O-])cc1Cl)c1cc(Cl)ccc1O ?
Nrf2 ARE act: 0%; A549 tox: -10%; 12-LOX inh: inconclusive; IDH1 R132H inh: 10%; LDHA block: -17; Nrf2 inh: -11%

What do the screens show for `FC(F)(F)c1cccc(Nc2c3c(nc4ccc(Cl)cc24)CCC3)c1`?
Nrf2 ARE act: -1%; A549 tox: -6%; 12-LOX inh: -26%; IDH1 R132H inh: inconclusive; LDHA block: 2; Nrf2 inh: inconclusive; Resorufin autofl: 3; WT IDH1 inh: 2%; mIDH1 confirm: inconclusive

Results for O=C(NC1CCCCC1)C(c1ccccc1)N(Cc1ccco1)C(=O)Cn1cnc2ccccc21 (centres undefined) ?
Nrf2 ARE act: 6%; A549 tox: -14%; 12-LOX inh: 0%; IDH1 R132H inh: 12µM*; LDHA block: 1; Nrf2 inh: -9%; Resorufin autofl: -2; WT IDH1 inh: -8%; mIDH1 confirm: 6.3µM*

Results for N#Cc1ccc(C(=O)C(C#N)C(=O)Nc2cccc3ccccc23)cc1 (centres undefined) ?
12-LOX inh: inconclusive; LDHA block: 50

Results for CSc1nc(N(C)NC(=O)c2ccc(Cl)cc2)c2ccccc2n1 ?
Nrf2 ARE act: 3%; A549 tox: inconclusive; 12-LOX inh: 117%; IDH1 R132H inh: 46µM*; LDHA block: -12; Nrf2 inh: 20%; Resorufin autofl: 4; WT IDH1 inh: 2%; mIDH1 confirm: 22µM*

What do the screens show for `O=C(Nc1ccc2oc(C3CC3)nc2c1)c1cc[n+]([O-])cc1`?
12-LOX inh: 11%; LDHA block: 2

What do the screens show for `COc1cc(-c2c(NC(=O)c3ccc(F)cc3)oc3ccccc3c2=O)cc(OC)c1OC`?
12-LOX inh: inconclusive; LDHA block: -3

How did N#Cc1c(-c2ccc(-c3ccc(-c4no[n+]([O-])c4C#N)cc3)cc2)no[n+]1[O-] do in these assays?
LDHA block: -2

What do the screens show for `Cc1cccc(N=C2Sc3nc4c(C)c(C)ccc4cc3CN2CCN2CCOCC2)c1`?
Nrf2 ARE act: 5%; A549 tox: 3%[1.84 µM]; 12-LOX inh: inconclusive; IDH1 R132H inh: inconclusive; LDHA block: 1; Nrf2 inh: inconclusive; Resorufin autofl: 8; WT IDH1 inh: 5%; mIDH1 confirm: 11µM*

What do the screens show for `O=C(NC1CCCCC1)C(c1ccco1)N(C(=O)c1csnn1)c1cccc(Cl)c1` (centres undefined)?
Nrf2 ARE act: 2%; A549 tox: 1%; 12-LOX inh: -9%; IDH1 R132H inh: inconclusive; LDHA block: -2; Nrf2 inh: 1%; Resorufin autofl: 0; WT IDH1 inh: -2%; mIDH1 confirm: 28µM*

What do the screens show for `O=C(N/N=C1/CCc2ccccc21)c1ccc(F)cc1`?
12-LOX inh: 14%; LDHA block: 11

What do the screens show for `COc1ccc(C2=Nn3c(nnc3-c3ccco3)SC2)cc1`?
Nrf2 ARE act: 2%; A549 tox: -4%; 12-LOX inh: 2%; IDH1 R132H inh: 8%; LDHA block: 0; Nrf2 inh: inconclusive

How did Cc1cc(C)c(-c2n[nH]c3c2C(c2ccccc2F)N(Cc2ccco2)C3=O)c(O)c1 (centres undefined) do in these assays?
Nrf2 ARE act: -5%; A549 tox: -14%; 12-LOX inh: 5%; IDH1 R132H inh: inconclusive; LDHA block: -9; Nrf2 inh: 15%; Resorufin autofl: -8; WT IDH1 inh: 7%; mIDH1 confirm: inconclusive
